Shown are actives, neighbours in structure and some others; about 5.3% of the full set was active somewhere.
FBPA coupling cs: counter-screen for Giardia aldolase inhibitors: coupling enzyme system | coupling enzyme system counterscreen, AmpLite Red fluorescence | activity change, negative = inhibition, % at 58.2 µM, hits read low | hit rate 0.67% among 290,000 | AID 2472; in the data active means activity change below about -30%
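First, compound is pin-transferred into glyceraldehyde-3-phosphate coupling-enzyme reagent at 57.5 uM final and held 10 min at RT. Next, substrate, coupling system and AmpLite Red are added. After 20 min RT, fluorescence (525/598 nm) is read.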
Tau fibril FP: inhibitors of human tau fibril formation; hit rate 0.39% among 280,000; K18 P301L tau heparin fibrillization, Alexa594 FP, 6 h; Potency, µM (titrated, usually from 57.7 µM), hits mostly inhibitors; P10636; AID 1468; further: nearly all actives have a fitted effect of over 55% in size
Target sequence (P10636 561-689 P618L limits assumed): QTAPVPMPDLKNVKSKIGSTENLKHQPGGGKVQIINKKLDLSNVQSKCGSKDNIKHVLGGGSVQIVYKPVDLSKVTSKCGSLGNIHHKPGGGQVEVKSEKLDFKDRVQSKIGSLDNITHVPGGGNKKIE
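Compound effects on tau fibrillization are measured by Alexa 594 fluorescence polarization (ex 555, em 632 nm). K18 P301L tau is used at 15 uM with 0.24 uM labeled tracer, and 20 uM heparin induces aggregation over 6 hr at 37 C.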
Tau ThT inhib: blocks human tau fibril formation measured by thioflavin T; P10636; recombinant tau K18 P301L, heparin-induced fibrillization, ThT fluorescence; Potency, µM (top dose mostly 57.4 µM), actives largely listed as inhibitors; hit rate 2.1% among 270,000; AID 1460; further: nearly all actives have a fitted effect of over 55% in size
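K18 P301L tau (15 uM + 0.24 uM Alexa 594-tagged), heparin 20 uM, NaOAc pH 7, 6 h 37 C; ThT 30 uM, 1 h RT, ex 450/em 510 nm.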
Tau fluor counter: counter-screen for tau fibril formation inhibitors. tau K18 P301L Alexa594 fluorescence, heparin fibrillization. hit rate 0.93% among 280,000. Potency, µM (top dose mostly 57.7 µM). AID 1463; further: nearly all actives have a fitted effect of over 55% in size
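Human tau K18 P301L (15 uM unlabeled, 0.24 uM Alexa 594-labeled) in 100 mM sodium acetate pH 7 with 20 uM heparin, 6 hr at 37 C. ThT 30 uM added, 1 hr ambient; Alexa 594 FP and total fluorescence read at 555/632 nm.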
KDM4E inh: JMJD2E (human) inhibition; B2RXH2; JMJD2E catalytic domain, FDH-coupled NADH fluorescence (FDH is formaldehyde dehydrogenase); Potency, µM (highest dose often 57.1 µM), hits mostly inhibitors; hit rate 1.6% among 230,000; active means well fitted inhibition curve with a large enough effect, not every such curve was filed as active; inconclusive means small, poorly fitted or top-dose-only effect, or another doubt; inactive means no such curve, though single readings can be large or run the other way; further: nearly all actives have a fitted effect of over 50% in size
Target sequence (B2RXH2 1-337 limits assumed): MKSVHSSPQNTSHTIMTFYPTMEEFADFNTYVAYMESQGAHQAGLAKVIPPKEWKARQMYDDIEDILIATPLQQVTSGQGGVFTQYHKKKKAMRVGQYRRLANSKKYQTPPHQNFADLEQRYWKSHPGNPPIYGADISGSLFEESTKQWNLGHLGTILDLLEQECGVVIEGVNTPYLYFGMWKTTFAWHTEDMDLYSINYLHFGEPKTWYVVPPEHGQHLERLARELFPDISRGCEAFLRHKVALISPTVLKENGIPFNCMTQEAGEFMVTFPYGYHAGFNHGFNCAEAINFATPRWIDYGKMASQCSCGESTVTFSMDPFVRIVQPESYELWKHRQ
Sfp inh: blocks B. subtilis Sfp PPTase activity. Q9F4F7. Biochemical Sfp PPTase activity, qHTS. Potency, µM, usual class: inhibitors. hit rate 3.5% among 310,000. AID 1490;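 further: the enzyme is Sfp with the accession as filed and its product quenches rhodamine fluorescence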
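With Hepes-Na pH 7.6 buffer containing 10 mM MgCl2, Sfp (15 nM) modified BHQ-2-YbbR (12.5 uM) using rhodamine-CoA (5 uM). Two reads 30 minutes apart at 525/598 nm yielded each well's rate.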
Numbers stand for hits; 0 = inactive; ? = inconclusive; - = not tested or not shown; [ ] = another dose, or the depositor's remark. Unless noted, the call rests on the fitted dose curve; in most records, active means well fitted curve in the direction sought with a large enough effect; inconclusive means small, poorly fitted or top-dose-only effect, or another doubt; inactive means no such curve, though single readings can be large; an effect the other way counts as inactive or inconclusive.

SMILES | FBPA coupling cs | Tau fibril FP | Tau ThT inhib | Tau fluor counter | KDM4E inh | Sfp inh
COc1ccc(/C=C2\Oc3cc(OCC(=O)N4CCC(C(=O)O)CC4)ccc3C2=O)c(OC)c1 | 0 | - | - | - | - | 0
CCCOC(=O)c1ccccc1 | 0 | 0 | 0 | 0 | - | 0
N#C/C(=C(/O)COC(=O)c1ccc(C#N)cc1)c1nc2ccccc2s1 | 0 | 0 | ? | ? | 0 | 50µM
Cc1ccc(N2C(=O)[C@@H]3[C@H](C2=O)[C@H]2C=CC=NN2[C@@H]3C(=O)Nc2ccc(Cl)cc2)cc1 | 0 | 0 | ? | 0 | 0 | 40µM
CCOc1ccc(NS(=O)(=O)c2ccc3[nH]cc(C(=O)NC(C)CC)c(=O)c3c2)cc1 (stereo not given) | 0 | 0 | 0 | 0 | 0 | 0
CC1CCN(CCCn2c(=S)[nH]c3c(sc4ccccc43)c2=O)CC1 | 0 | 0 | 0 | 0 | 0 | 0
COc1cc(/C=C2\SC(N)=NC2=O)cc(Br)c1O | 0 | - | - | - | - | 0
COC1=CC(=O)C(O)=C/C1=C\C=C\c1ccccc1 | 0 | 16µM | 7.9µM | ? | 13µM | 11µM
CCN(CC)C(=O)CSc1nc2c(c(=O)n(C)c(=O)n2C)n1Cc1ccccc1 | - | 0 | 0 | 0 | - | -
O=C(N/N=C/c1cc(Cl)cc([N+](=O)[O-])c1O)NC12CC3CC(CC(C3)C1)C2 | 0 | 0 | 12.6µM | ? | 0 | 0
Cc1cccnc1NC(=S)NC(=O)/C=C/c1ccco1 | 0 | ? | 28µM | 0 | ? | 0
COc1ccccc1N1CCN(CC(=O)c2ccc(F)cc2)CC1 | 0 | - | - | - | - | 40µM
CN(C)[C@@H]1C(=O)C(C(=O)NCN2CCCC2)=C(O)[C@@]2(O)C(=O)C3=C(O)c4c(O)cccc4[C@@](C)(O)C3CC12 (stereo not given in full) | -39.4 | ? | 14.1µM | ? | ? | 50.1µM
COc1cc(/C=C/C(=O)Nc2ccc(C)cc2)cc(OC)c1OC | 0 | 0 | 0 | 0 | 0 | 0
O=C(Nc1nc(=S)ss1)c1c(F)cccc1F | 0 | 0 | 0 | 0 | 0 | 22µM
COc1cccc(-c2nnc3n2N=C(c2cc(OC)ccc2OC)CS3)c1 | 0 | 0 | 0 | 0 | 0 | 0
O=c1cc(-c2ccccc2)oc2c(O)c(O)ccc12 | 0 | 0 | ? | ? | 7.9µM | 0
CCCCN(CC)C(=O)Cn1nc(C)c2c(C)n(-c3ccccc3)nc2c1=O | - | 0 | 0 | 0 | - | -
Cc1ccc(CNC(=O)Nc2ccccc2)cc1 | 0 | 0 | 0 | 0 | 0 | 0
COC(=O)[C@@]1(Cc2ccc(OC)cc2)[C@H]2c3cc(C(=O)N(C)C)n(Cc4ccc(C)o4)c3C[C@H]2CN1C(=O)c1ccccc1 | 0 | 0 | ? | 0 | ? | 25.1µM
CNc1ccc(Br)cc1C(O)c1ccccc1 (stereo not given) | 0 | 0 | 0 | 0 | 0 | 89µM
COC(=O)c1sc2nc(-c3ccco3)ccc2c1N | 0 | 0 | 7.08µM | ? | ? | 8.91µM
CSCC[C@H](N)C(=O)N[C@@H](C)C(=O)NCC(=O)N[C@@H](CCCN=C(N)N)C(=O)N[C@@H](CO)C(=O)NCC(=O)N[C@@H](CC(=O)O)C(=O)N[C@@H](CO)C(=O)N[C@@H](CC(=O)O)C(=O)N[C@@H](CCC(=O)O)C(=O)N[C@@H](CC(=O)O)C(=O)N[C@@H](CC(C)C)C(=O)N[C@@H](CC(C)C)C(=O)N[C@@H](CCCCN)C(=O)N[C@@H](C)C(=O)N[C@H](C(=O)O)C(C)C | 0 | - | - | - | - | 0
Cc1cc2c(c(=O)o1)[C@H](O)[C@H]1O[C@@H]1C2=O | 0 | 0[11.6 µM] | ? | 0[11.6 µM] | - | 0
Cc1ccc(/C=c2\sc3nc(-c4ccccc4Br)nn3c2=O)o1 | 0 | ? | 28µM | 0 | 0 | ?
SMILES | FBPA coupling cs | Tau fibril FP | Tau ThT inhib | Tau fluor counter | KDM4E inh | Sfp inh
CCC1CN(C(=O)N2CCC(C(=O)NCc3ccc(C)o3)CC2)c2ccccc2O1 (stereo not given) | - | 0 | 0 | 0 | - | 0
CC(=O)c1ccc(NC(=O)C2CCC(CNS(=O)(=O)c3cccs3)CC2)cc1 (stereo not given) | - | 0 | ? | 0 | - | -
COc1ccc(CC(=O)Nc2ncc([N+](=O)[O-])s2)cc1OC | 0 | 0 | ? | 0 | 0 | 25µM
CCOC(=O)c1sc(=S)n(CC)c1NC(=O)c1ccccc1 | 0 | 0 | 0 | 0 | 0 | 0
COC(=O)[C@H]1C[C@@H]2CC[C@@H](O)C[C@@H]2N1Cc1c(F)cccc1Cl | 0 | 0 | 0 | 0 | 0 | 0
Cc1ccc(/C=N/Nc2nc3ccccc3s2)o1 | 0 | ? | ? | 14.1µM[quencher] | 0 | ?
O=C(NC1(C(F)(F)F)N=C2SCCN2C1=O)C1CCCCC1 (stereo not given) | 0 | ? | ? | 0 | 0 | 63.1µM
COc1cc(/C=C(\C#N)C(=O)NCC2CCCO2)ccc1O (stereo not given) | 0 | 0 | 0 | 0 | 0 | 0
Oc1c(Cl)cc(Cl)cc1C=Nc1ccc2c(c1)OCCO2 | 0 | 0 | 16µM | 0 | 0 | 0
C[C@H]1Cc2c(COc3ccccc3)nc3c(c2CO1)CN(C(=O)c1cc(I)ccc1F)CC3 | 0 | 0[11.6 µM] | 0[11.5 µM] | 0[11.6 µM] | 0[11.4 µM] | 0

High-throughput results: PubChem, National Center for Advancing Translational Sciences (NCATS)
